# Screens: PubChem, several laboratories
# PLCb3 inh: human PLC-beta3 inhibitors, primary screen, biochemical, fluorescence | 1-phosphatidylinositol 4,5-bisphosphate phosphodiesterase beta-3 (Homo sapiens), Q01970 | Purified PLC-beta3, fluorogenic substrate | inhibition, % at 12.2 µM | 370,000 compounds, 0.18% hits; in the data active means inhibition above about 11%;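 further: 0% = median of compound wells on plate and 100% = full blocker control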
# PLC-gamma1 inh: PLC-gamma1 enzyme inhibitors, primary screen, biochemical, fluorescence, purified enzyme. 1-phosphatidylinositol 4,5-bisphosphate phosphodiesterase gamma-1 (Homo sapiens), P19174. fluorogenic substrate. inhibition, % at 12.2 µM. 370,000 compounds, 0.84% hits. AID 720700, 2013; in the data active means inhibition above about 9.5%
# Rce1 inh: yeast Rce1p protease inhibitors, primary screen, biochemical, fluorescence, cell-free homogeneous. 290,000 compounds, 0.27% hits. yeast membranes, quenched prenylated peptide cleavage fluorescence. AID 2563, 2010. calls only;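 active means fall in fluorescence gain of 50% or more versus controls, with final raw signal at or below 3038400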;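 further: plate controls were neutral control wells for no effect and wells lacking membranes for full effect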
# PfM18AAP inh-1: PfM18AAP inhibitors, malaria aminopeptidase, primary screen, biochemical, QFRET, recombinant enzyme. M18 aspartyl aminopeptidase (Plasmodium falciparum 3D7). H-Glu-NHMec fluorogenic cleavage. inhibition, % at 7.35 µM. 290,000 compounds, 1.2% hits;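 active means inhibition above the campaign mean inhibition over all tested compounds plus 3 SD, cut at about 28% in these data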;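 further: 0% = plate median of test compound wells and 100% = 2 mM ZnCl2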
# NPR2 activator: human GC-B receptor activators, primary screen, HEK293 GC-B cells, cGMP TR-FRET, EC30 CNP; Atrial natriuretic peptide receptor 2 (Homo sapiens), P20594; 0% at EC30 CNP, 100% saturating CNP; activation, % at 10 µM; 370,000 compounds, 0.11% hits;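 active means activation at 10 µM reaching about 35% in either raw or pattern-adjusted values, limit read from the data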
# Target sequence (P20594 whole entry, looked up): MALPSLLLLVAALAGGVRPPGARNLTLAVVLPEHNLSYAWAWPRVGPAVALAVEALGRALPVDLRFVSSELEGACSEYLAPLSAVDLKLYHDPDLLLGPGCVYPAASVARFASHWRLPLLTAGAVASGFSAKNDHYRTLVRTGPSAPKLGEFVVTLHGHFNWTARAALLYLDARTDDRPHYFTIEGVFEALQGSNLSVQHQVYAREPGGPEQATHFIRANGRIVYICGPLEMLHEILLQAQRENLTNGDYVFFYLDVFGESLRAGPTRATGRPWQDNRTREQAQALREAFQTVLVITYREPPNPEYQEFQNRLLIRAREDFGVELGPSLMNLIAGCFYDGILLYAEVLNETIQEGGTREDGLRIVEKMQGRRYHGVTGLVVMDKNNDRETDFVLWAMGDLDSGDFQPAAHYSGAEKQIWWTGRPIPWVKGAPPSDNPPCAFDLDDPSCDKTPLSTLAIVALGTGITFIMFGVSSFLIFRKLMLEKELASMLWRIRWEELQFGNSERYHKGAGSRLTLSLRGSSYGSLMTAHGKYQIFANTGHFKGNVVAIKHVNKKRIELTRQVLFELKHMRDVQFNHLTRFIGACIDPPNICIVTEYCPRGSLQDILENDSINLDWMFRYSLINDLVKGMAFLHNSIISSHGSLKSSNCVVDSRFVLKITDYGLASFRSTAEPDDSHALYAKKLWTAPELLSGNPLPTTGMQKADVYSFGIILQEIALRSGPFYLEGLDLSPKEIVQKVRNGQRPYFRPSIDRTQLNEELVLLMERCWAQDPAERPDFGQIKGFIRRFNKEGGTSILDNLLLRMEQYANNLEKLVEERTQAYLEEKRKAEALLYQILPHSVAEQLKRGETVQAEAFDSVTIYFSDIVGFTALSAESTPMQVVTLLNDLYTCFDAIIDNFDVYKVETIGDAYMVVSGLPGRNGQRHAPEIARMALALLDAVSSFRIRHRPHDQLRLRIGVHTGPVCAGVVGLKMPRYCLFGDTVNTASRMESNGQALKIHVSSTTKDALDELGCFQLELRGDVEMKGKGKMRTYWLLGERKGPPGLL
# GC-A act: GC-A stimulated cGMP production enhancers – HEK293 GC-A cells, cGMP TR-FRET, EC30 ANP, primary screen | Atrial natriuretic peptide receptor 1 (Homo sapiens), P16066 | 0% at EC30 ANP, 100% saturating ANP | activation, % at 10 µM | 370,000 compounds, 0.14% hits; in the data active means activation above about 40%
# PfM18AAP inh-2: PfM18AAP inhibitors, malaria aminopeptidase, confirmation, biochemical, QFRET, recombinant enzyme, triplicate | shares compounds with PfM18AAP inh-1 | H-Glu-NHMec fluorogenic cleavage | inhibition, % at 7.35 µM | 2,400 compounds, 28% hits | AID 2170, 2009;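 active means mean inhibition over replicate wells above the hit cutoff set for the earlier primary screen, cut at about 29% in these data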;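 further: 0% = median of test compound wells and 100% = 2 mM ZnCl2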
# CTSL1 counter: cathepsin L1 inhibitors, retest, confirmation, counter-screen for PFM18AAP inhibitor project, biochemical, QFRET, triplicate | shares compounds with PfM18AAP inh-1 | 2,400 tested, under 10 active | purified cathepsin L1, Z-Leu-Arg-MCA fluorescence | inhibition, % at 5.96 µM;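 active means average inhibition across replicates above the hit cutoff set in the earlier primary screen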;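 further: 0% = median of test compound wells and 100% = Z-Phe-Ala-diazomethylketone 1 µM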
# An asterisk follows results filed as active; i = inactive; . = no result shown. Most compounds without a hit are left out; they make up all but 2.2% or so of the library.
SMILES,PLCb3 inh,PLC-gamma1 inh,Rce1 inh,PfM18AAP inh-1,NPR2 activator,GC-A act,PfM18AAP inh-2,CTSL1 counter
COc1ccc(-n2nc(C(=O)Nc3ccc(OC)c(OC)c3)c3c4ccccc4n(C)c3c2=O)cc1,-0.6,-0.5,i,-3.7,0.0,-4.2,.,.
O=C(N/N=C/c1cccnc1)c1cc(O)c(O)c(O)c1,-4.2,-0.5,i,40.1*,-0.1,-5.0,5.9,-3.1
COC(=O)[C@]12C[C@H](CC(=O)NCc3ccc(OC)c(OC)c3)C(=O)N(Cc3ccco3)C1=C[C@H](COCc1ccccc1)O[C@@H]2C,0.2,2.3,.,.,5.1,2.8,.,.
Oc1ccc(/C=N/n2cnn(Cc3ccccc3Cl)c2=S)c(O)c1,-11.0,-12.0,i,38.6*,1.9,1.8,-12.1,0.9
O=C(Nc1ccc(C(=O)O)cc1)/C(=C\c1ccco1)NC(=O)c1ccco1,-81.4,-43.2,i,32.3*,4.0,0.8,-43.9,1.4
COC(=O)[C@]12C[C@H](CC(=O)N3CCC(c4ccccc4)CC3)C(=O)N(Cc3ccccc3)C1=C[C@H](C(C)(C)C)O[C@@H]2C,0.9,0.3,.,.,-5.8,-2.9,.,.
COc1cc(/C=C2\NC(=S)N(C)C2=O)ccc1O,-17.7,-18.0,i,35.7*,-0.4,-6.5,16.3,4.2
Cc1cc(N/N=C/c2c[nH]c3ccccc23)c2ccccc2n1,-27.6,-27.0,i,2.7,-7.5,1.5,.,.
CCC[C@H]1[C@@H](OC(=O)NCc2ccc(OC)c(OC)c2)CC[C@@]23CCCN2C(=O)CCC[C@@H]13,-0.5,0.2,.,.,-15.0,-11.7,.,.
Oc1ccc(/C=N/n2c(-c3ccco3)csc2=Nc2cccnc2)c(O)c1,-134.1,-90.7,i,11.8,-7.9,-0.5,.,.
O=C(COc1ccccc1)NCc1n[nH]c(=S)n1-c1ccccc1,0.2,1.3,i,41.7*,-1.9,2.9,10.9,-1.8
O=C(NC1(C(F)(F)F)Oc2ccccc2O1)N1CCCC1,1.2,-1.3,i,75.4*,0.9,-3.5,45.3*,-1.5
Cc1nnc(N/N=C/c2ccccc2C(F)(F)F)n1N,-0.3,5.3,i,38.9*,-2.6,-0.7,-33.7,2.0
COCCN=c1scc(-c2ccco2)n1/N=C/c1ccc(O)c(O)c1O,-13.7,-6.6,.,35.8*,3.3,-1.2,4.8,-1.9
Cc1ccc(CNC(=O)C2COc3ccccc3O2)cc1 (stereo not given),4.0,5.4,i,1.6,0.1,-0.5,.,.
COc1ccc(CN(CCN2CCOCC2)C(=O)c2cccc(F)c2)cc1OC,0.4,-0.6,.,.,-5.3,2.5,.,.
CCN(CC)c1ccc(-c2nn3c(-c4ccccc4Cl)nnc3s2)cc1,-238.6,-173.1,.,.,9.3,-0.3,.,.
C=CCN1C(=O)[C@@H](CC(=O)NCCCC)[C@]2(C(=O)OC)CCCCC=C12,-1.7,2.4,.,.,0.4,2.7,.,.
Cc1nnc(N/N=C/c2ccco2)n1N,-1.8,1.1,i,17.6,2.8,3.5,.,.
O=C(CSc1ccc2ccccc2c1)Nn1cnnc1,-2.5,-2.2,i,65.2*,3.5,3.1,50.7*,0.5
CCc1ccccc1NC(=O)c1cc(S(=O)(=O)N2CCCC2)c[nH]1,2.5,1.6,i,4.2,-3.5,8.8,.,.
N#C/C(=C\c1ccc(OCc2ccc(Br)cc2)cc1)C(=O)Nc1cccc(C(=O)O)c1,-6.2,-1.2,i,9.4,-3.6,0.5,.,.
O=c1[nH]c2cc3c(cc2cc1CN(CCN1CCOCC1)C(=S)NCC1CCCO1)OCO3 (stereo not given),-31.0,-12.1,i,41.0*,0.4,-8.0,-35.5,0.3
O=C(NCc1ccc(C(=O)N2CCCN(Cc3ccccc3)CC2)cc1)c1cccc(Br)c1,2.0,2.4,.,.,-0.1,-1.4,.,.
O=C1CCc2cc(S(=O)(=O)N3CCN(Cc4cccc5c4OCO5)CC3)ccc2N1,2.1,2.0,.,.,-2.2,-0.7,.,.
SMILES,PLCb3 inh,PLC-gamma1 inh,Rce1 inh,PfM18AAP inh-1,NPR2 activator,GC-A act,PfM18AAP inh-2,CTSL1 counter
C[C@H]1C(c2ccccc2F)O[C@]2(C[C@H](O)c3c(ccc4ccccc34)O2)C[C@@H]1O (stereo not given in full),-16.8,-10.9,.,.,-6.1,-16.7,.,.
O=C(CSc1ncccn1)Nn1cnnc1,2.5,2.8,i,46.5*,3.8,-0.4,44.0*,-3.9
O=C(NC1CCC(O)CC1)c1ccc(-c2ccc([N+](=O)[O-])cc2)o1 (stereo not given),-51.3,-25.1,i,33.4*,3.7,-3.1,-119.7,2.9
Cc1onc(C(=O)N2CCN(C(c3ccc(F)cc3)c3ccc(F)cc3)CC2)c1[N+](=O)[O-],4.9,4.0,.,.,-4.1,-2.8,.,.
CCOc1ccc2c(c1)S/C(=C\c1cccs1)C(=O)N2,-32.5,-21.9,i,34.3*,-20.8,-44.9,-33.5,-1.4
COc1cc(OC)c(C2CC(=O)N3CN(C)CSC3=C2C#N)cc1OC (stereo not given),-19.4,-7.6,i,19.2,3.6,3.0,.,.
NNc1nc(-c2ccccc2Cl)c2cc(Br)ccc2n1,-97.5,-69.6,i,32.1*,-9.6,-12.2,-15.0,8.0
CC(C)C(=O)N(c1ccc2oc(=O)sc2c1)S(=O)(=O)c1cccs1,2.9,4.6,i,36.9*,-7.4,0.8,-10.1,2.1
CN(C)c1ccc(/C=N\NC(=O)CC#N)cc1,-33.9,-29.4,i,50.4*,-3.1,-10.3,-34.4,3.4
COc1ccc(CCN(Cc2cccs2)S(=O)(=O)c2ccc(F)cc2)cc1OC,0.0,6.5,.,.,-2.4,2.9,.,.
COc1ccccc1CNc1ccc(CNc2ncn[nH]2)cc1,-36.6,-11.4,i,32.6*,-0.9,-4.9,-16.7,1.0
O=C(CC1SCCNC1=O)Nc1cccc(Cl)c1 (stereo not given),-1.7,-2.0,.,-5.3,0.2,2.0,.,.
Cc1onc(-c2c(F)cccc2Cl)c1C(=O)N1CCCCC1,-2.8,1.4,i,2.3,1.5,-0.9,.,.
CCCC(=O)N(c1ccc2oc(=O)sc2c1)S(=O)(=O)c1ccccc1,-0.7,-3.6,i,32.8*,5.9,2.2,-18.5,-1.2
O=C(Nn1cnnc1)c1ccc(Cl)cc1,2.2,1.1,i,41.9*,3.1,-0.4,25.8,0.3
COc1cccc(-c2nnc(SCC(=O)Nc3ccc(Oc4ccccc4)cc3)n2Cc2ccco2)c1,-4.6,0.5,.,.,7.1,5.2,.,.
